PubChem BioAssay (Tox21)
Results filed as inconclusive are left out. Entries that show only a call come without a potency. Active and inactive are the calls of the source. The call rests on the fitted dose curve.
Potency means the concentration at half of the fitted maximal effect.

What follows are compounds tested against Peroxisome proliferator-activated receptor gamma (Homo sapiens) (UniProt P37231) (assay: qHTS assay to identify small molecule antagonists of the peroxisome proliferator-activated receptor gamma (PPARg) signaling pathway (AID 743191; further: nearly all actives have a fitted effect of over 30% in size)). Settings: HEK293H PPARg-UAS-bla, beta-lactamase ratio, antagonist, 17 h; series mostly up to 62.6 µM.
Peroxisome proliferator-activated receptor gamma (Homo sapiens), sequence (P37231 whole entry, looked up): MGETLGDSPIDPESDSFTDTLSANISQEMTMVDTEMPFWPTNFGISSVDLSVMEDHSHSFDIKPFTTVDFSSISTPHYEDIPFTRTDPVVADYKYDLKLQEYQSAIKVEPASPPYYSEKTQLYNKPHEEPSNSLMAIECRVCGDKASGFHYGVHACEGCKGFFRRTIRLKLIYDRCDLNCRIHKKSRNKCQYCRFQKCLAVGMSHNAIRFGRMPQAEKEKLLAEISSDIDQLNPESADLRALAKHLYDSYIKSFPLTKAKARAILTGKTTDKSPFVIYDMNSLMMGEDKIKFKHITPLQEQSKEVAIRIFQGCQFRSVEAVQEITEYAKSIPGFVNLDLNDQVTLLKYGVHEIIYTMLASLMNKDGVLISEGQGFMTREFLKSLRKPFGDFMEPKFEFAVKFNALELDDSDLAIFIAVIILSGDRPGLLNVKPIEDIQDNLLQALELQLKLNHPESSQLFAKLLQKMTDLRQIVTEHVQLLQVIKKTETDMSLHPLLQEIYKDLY
From the text: U.S. Tox21 Program National Center for Advancing Translational Sciences [NCATS] NIH Chemical Genomics Center [NCGC] U.S. Environmental Protection Agency [EPA] National Institutes of Environmental Health Sciences [NIEHS] National Toxicology Program [NTP] U.S. Food and Drug Administration [FDA] Tox21 Assay Overview: The peroxisome proliferator-activated receptors (PPARs) are lipid-activated transcription factors of the nuclear receptor superfamily with three distinct subtypes namely PPAR alpha, PPAR delta (also called PPAR beta) and PPAR gamma (PPARg). All these subtypes heterodimerize with Retinoid X receptor (RXR) and these heterodimers regulate transcription of various genes. PPAR-gamma receptor (glitazone receptor) is involved in the regulation of glucose and lipid metabolism. To identify the compounds that inhibit PPAR-gamma signaling, GeneBLAzer PPAR gamma UAS-bla HEK293H cell line (Invitrogen, Carlsbad, CA, USA) containing a beta-lactamase reporter gene under control of an Upstream Activator Sequence (UAS) was used to screen the Tox21 compound library.
Tox21 Assay Protocol Summary: PPARg-bla cells were dispensed at 3000 cells/6uL/well in 1536-well black wall/clear bottom plates using a Multidrop Combi (Thermo Fisher Scientific, Waltham, MA) dispenser. After the assay plates were incubated at 37C and 5% CO2 for 5 h, 23 nL of compounds dissolved in DMSO, positive controls or DMSO only was transferred to the assay plate by a Pintool station (Kalypsys, San Diego, CA). The assay plates were incubated at 37C for 17 h. After 1 uL of LiveBLAzerTM B/G FRET substrate was added using a Bioraptr Flying Reagent Dispenser (FRD) workstation (Beckman Coulter, Indianapolis, IN, USA), the plates were incubated at room temperature for 1 h, and fluorescence intensity was measured by an Envision plate reader (PerkinElmer, Shelton, CT).
`Cc1ccccc1CCl` was tested, and the Potency was “inactive”. In the case of `CCC(Cl)CCl` (stereo not given), the Potency is reported as “inactive”. In the case of `ClC=C(Cl)Cl`, the Potency is reported as “inactive”. `COP(=S)(OC)Oc1ccc([N+](=O)[O-])cc1Cl` was tested, and the Potency was “inactive”. With `O=C=Nc1ccc(Cl)cc1` the Potency was “inactive”. With `CCCCCCC#N` the Potency was “inactive”. In the case of `NC(=O)CI`, the Potency is reported as “inactive”. `c1ccc(C2CC2)c(OCC2=NCCN2)c1` was tested, and the Potency was “inactive”. In the case of `O=C(O)c1ccccc1C(=O)Nc1cccc2ccccc12`, the Potency is reported as “inactive”. `CN1[C@@H]2CC[C@H]1CC(OC(=O)c1cc(Cl)cc(Cl)c1)C2` (stereo not given in full) was tested, and the Potency was “inactive”. With `CCO[C@H]1O[C@@H]2OC3(C)CC[C@H]4[C@H](C)CC[C@@H]([C@H]1C)[C@@]24OO3` the Potency was “inactive”. With `COc1nn(C(=O)NS(=O)(=O)c2ccccc2OC(F)(F)F)c(=O)n1C` the Potency was “inactive”. In the case of `CC(C)N(C(=O)COc1nnc(C(F)(F)F)s1)c1ccc(F)cc1`, the Potency is reported as 7.76 µM (active). With `CCCN(CCC)c1c([N+](=O)[O-])cc(S(C)(=O)=O)cc1[N+](=O)[O-]` the Potency was “inactive”. For `CC1(C)CCC(Cc2ccc(Cl)cc2)C1(O)Cn1cncn1` (stereo not given), the Potency was 49 µM (active). In the case of `ClP(Cl)(Cl)(Cl)Cl`, the Potency is reported as “inactive”. With `C=CCC1([C@H](C)CCC)C(=O)NC(=O)NC1=O` the Potency was “inactive”. `O=NN1CCNCC1` was tested, and the Potency was “inactive”. `Clc1cc(Cl)c(Cl)c(Cl)c1` was tested, and the Potency was “inactive”. With `CCOS(C)(=O)=O` the Potency was “inactive”. In the case of `CCN(C)N=O`, the Potency is reported as “inactive”. For `N#CCC#N`, the Potency was “inactive”. With `O=C(N[C@H](c1ccccc1)[C@@H]1CN2CCC1CC2)c1c(Cl)ccc(C(F)(F)F)c1Cl` the Potency was 4.97 µM (active). In the case of `Clc1ccc(C2(Cn3cncn3)CC(Br)CO2)c(Cl)c1` (stereo not given), the Potency is reported as “inactive”. With `ClCc1cccc(Cl)c1` the Potency was “inactive”. With `O=S1OC[C@@H]2[C@H](CO1)[C@]1(Cl)C(Cl)=C(Cl)[C@@]2(Cl)C1(Cl)Cl` (stereo not given in full) the Potency was “inactive”. `C=CC(=O)OC(C)(C)C` was tested, and the Potency was “inactive”. In the case of `COC(=O)C(C)N(C(=O)Cc1ccccc1)c1c(C)cccc1C` (stereo not given), the Potency is reported as “inactive”. `CCOP(=S)(OCC)Oc1cc(Cl)c(Br)cc1Cl` was tested, and the Potency was “inactive”. In the case of `COc1nn(CSP(=S)(OC)OC)c(=O)s1`, the Potency is reported as 49 µM (active). With `CC(=O)C(C)(C)C` the Potency was “inactive”. In the case of `Cc1ccccc1C(=O)Nc1cccc(OC(C)C)c1`, the Potency is reported as 49 µM (active). `CCC(Br)(CC)C(=O)NC(N)=O` was tested, and the Potency was “inactive”. `O=[N+]([O-])C(Br)(CO)CO` was tested, and the Potency was “inactive”. In the case of `CCCCN=C=O`, the Potency is reported as “inactive”. `C/C=C/C=O` was tested, and the Potency was “inactive”. In the case of `ClCC(Br)CBr` (stereo not given), the Potency is reported as “inactive”. `COC(=O)c1cncn1C(C)c1ccccc1` (stereo not given) was tested, and the Potency was “inactive”. In the case of `[O-][Cl+]O`, the Potency is reported as “inactive”. In the case of `Nc1nc(N)nc(N)n1`, the Potency is reported as “inactive”.
